Data taken from PubChem BioAssay (Tox21).
“And” between values parts separate entries of the source, which are not always exact repeats. Equal entries are not always repeated. Results filed as inconclusive are left out. A call without a number means that no potency is given here. More than one record can exist for a structure, and the calls need not agree. The source made the active and inactive calls. Calls come from the whole dose curve; as a rule, active = well fitted curve in the direction sought with a large enough effect in the repeat runs; inconclusive = weak or mixed curves; inactive = no such curve, though single readings can be large; an effect the other way counts as inactive or inconclusive.

Experiments:
[1] = qHTS RealTime-Glo MT Cell Viability Assay in HEK293 cells - 16 hour (AID 1224872); note: top concentration of the series differs between compounds; nearly all actives have a fitted effect of over 50% in size
How it was run: (§1)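 HEK293 cells seeded with NanoLuc/prosubstrate reagent, rested 5 h at 37 C, then dosed and kept at 37 C up to 40 h. Nonlytic real-time luminescence from viable cells read at 0, 8, 16, 24, 32 and 40 h.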

[2] = qHTS RealTime-Glo MT Cell Viability Assay in HepG2 cells - 8 hour (AID 1224873); note: nearly all actives have a fitted effect of over 55% in size
How it was run: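 HepG2 cells mixed with RealTime-Glo MT reagents (NanoLuc plus cell-permeant prosubstrate) were seeded at 600 cells/well, incubated 5 h at 37 C/5% CO2, then pinned with compounds in DMSO; nonlytic luminescence tracked viability during 40 h treatment.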

[3] = qHTS RealTime-Glo MT Cell Viability Assay in HEK293 cells - 40 hour (AID 1224874); details: RealTime-Glo luminescence; max response: stronger effect = lower value; note: nearly all actives have a fitted effect of over 50% in size
How it was run: (§2)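 Luminescence readout at each listed time point; HEK293, 600 cells/well, RealTime-Glo MT reagent added with cells; compounds pinned (23 nL in DMSO) after 5 h at 37 C; continuous culture at 37 C.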

[4] = A CellTox Green Cytotoxicity Assay to monitor cytotoxicity in HEK293 cells - 24 hour (AID 1224875); note: series mostly up to about 77 µM; nearly all actives have a fitted effect of over 45% in size
How it was run: (§3)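 Read-out: fluorescence of a cell-impermeant cyanine dye staining DNA of dead cells, proportional to cytotoxicity. HEK293, 600 cells/well with reagent, compound (23 nL DMSO) added after 5 h; reads at 0, 8, 16, 24, 32, 40 h.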

[5] = A CellTox Green Cytotoxicity Assay to monitor cytotoxicity in HepG2 cells - 16 hour (AID 1224876); note: nearly all actives have a fitted effect of over 45% in size
How it was run: (§4)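 HepG2, 600 cells/well premixed w/ CellTox Green; 5 h settle, 37 C/5% CO2; pintool cpd add (DMSO); 37 C, 40 h; fluorescence read at 0, 8, 16, 24, 32, 40 h.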

[6] = qHTS RealTime-Glo MT Cell Viability Assay in HepG2 cells - 32 hour (AID 1224877); note: nearly all actives have a fitted effect of over 55% in size
How it was run: (§5)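 HepG2 cells (600/well) were dispensed with RealTime-Glo reagents, incubated 5 h at 37 °C, then treated with compounds in DMSO for up to 40 h. Nonlytic NanoLuc luminescence reflecting viable cells was read at each stated time point.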

[7] = A CellTox Green Cytotoxicity Assay to monitor cytotoxicity in HepG2 cells - 24 hour (AID 1224878); note: nearly all actives have a fitted effect of over 45% in size
How it was run: as §4

[8] = A CellTox Green Cytotoxicity Assay to monitor cytotoxicity in HepG2 cells - 40 hour (AID 1224879); note: nearly all actives have a fitted effect of over 40% in size; note: potency is the fitted concentration of half-maximal effect
How it was run: as §4

[9] = qHTS RealTime-Glo MT Cell Viability Assay in HEK293 cells - 0 hour (AID 1224880); note: top concentration of the series differs between compounds; nearly all actives have a fitted effect of over 45% in size
How it was run: as §2

[10] = A CellTox Green Cytotoxicity Assay to monitor cytotoxicity in HEK293 cells - 32 hour (AID 1224881); note: nearly all actives have a fitted effect of over 40% in size
How it was run: as §3

[11] = A CellTox Green Cytotoxicity Assay to monitor cytotoxicity in HepG2 cells - 0 hour (AID 1224882); note: nearly all actives have a fitted effect of over 35% in size
How it was run: as §4

[12] = A CellTox Green Cytotoxicity Assay to monitor cytotoxicity in HepG2 cells - 32 hour (AID 1224883); note: nearly all actives have a fitted effect of over 50% in size; note: potency is the fitted concentration of half-maximal effect
How it was run: as §4

[13] = A CellTox Green Cytotoxicity Assay to monitor cytotoxicity in HEK293 cells - 8 hour (AID 1224884); note: nearly all actives have a fitted effect of over 35% in size
How it was run: as §3

[14] = qHTS RealTime-Glo MT Cell Viability Assay in HepG2 cells - 16 hour (AID 1224885); note: nearly all actives have a fitted effect of over 50% in size
How it was run: as §5

[15] = qHTS RealTime-Glo MT Cell Viability Assay in HEK293 cells - 24 hour (AID 1224886)
How it was run: as §1

[16] = qHTS RealTime-Glo MT Cell Viability Assay in HEK293 cells - 8 hour (AID 1224887); note: nearly all actives have a fitted effect of over 50% in size; note: potency is the fitted concentration of half-maximal effect
How it was run: as §2

[17] = A CellTox Green Cytotoxicity Assay to monitor cytotoxicity in HEK293 cells - 16 hour (AID 1224888); note: nearly all actives have a fitted effect of over 35% in size
How it was run: as §3

[18] = qHTS RealTime-Glo MT Cell Viability Assay in HepG2 cells - 0 hour (AID 1224889); note: nearly all actives have a fitted effect of over 50% in size
How it was run: as §5

[19] = A CellTox Green Cytotoxicity Assay to monitor cytotoxicity in HepG2 cells - 8 hour (AID 1224890); note: nearly all actives have a fitted effect of over 45% in size; note: potency is the fitted concentration of half-maximal effect
How it was run: as §4

[20] = qHTS assay to identify small molecule antagonists of the estrogen receptor alpha (ER-alpha) signaling pathway using the BG1 cell line in the presence of 0.1 nM 17-beta-estradiol - cell viability counter screen (AID 1259241); note: nearly all actives have a fitted effect of over 40% in size; note: potency is the fitted concentration of half-maximal effect
How it was run: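 CellTiter-Fluor read (30 min, 37C) on ER-alpha/ERE-luc VM7Luc4E2 cells; 22 hr compound treatment; agonist 0.1 nM E2 final; same-well multiplex.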

Structure (SMILES) | Potency [1] | Potency [2] | max response [3] | Potency [4] | Potency [5] | Potency [6] | Potency [7] | Potency [8] | Potency [9] | Potency [10] | Potency [11] | Potency [12] | Potency [13] | Potency [14] | Potency [15] | Potency [16] | Potency [17] | Potency [18] | Potency [19] | Potency [20]
CCCCOCCO | inactive | inactive | 3.58% (inactive) and 5.47% (inactive) | inactive | inactive | inactive | inactive | inactive | inactive | inactive | inactive | inactive | inactive | inactive | inactive | inactive | inactive | inactive | inactive | inactive
O=Nc1ccc(O)cc1 | inactive | inactive | 2.25% (inactive) | inactive | inactive | inactive | inactive | inactive | inactive | inactive | inactive | inactive | inactive | inactive | inactive | 24 µM (active) and inactive | inactive | – | inactive | inactive
CCC(=O)O | inactive | inactive | 12.8% (inactive) and 8.4% (inactive) and 13% (inactive) | inactive | inactive | inactive | inactive | inactive | inactive | inactive | inactive | inactive | inactive | inactive | inactive | inactive | inactive | inactive | inactive | inactive
CC(C)(C)C(=O)C1C(=O)c2ccccc2C1=O | inactive | inactive | -29.9% (inactive) and -11.1% (inactive) | inactive | inactive | inactive | inactive | 54.4 µM (active) and inactive | inactive | inactive | inactive | 54.4 µM (active) and inactive | inactive | inactive | inactive | inactive | inactive | inactive | inactive | 54.5 µM (active)
CCOC(=O)[C@H](CCc1ccccc1)N[C@@H](C)C(=O)N1Cc2ccccc2C[C@H]1C(=O)O | inactive | inactive | -0.607% (inactive) and -1.19% (inactive) | inactive | inactive | inactive | inactive | inactive | inactive | inactive | inactive | inactive | inactive | inactive | inactive | inactive | inactive | – | inactive | inactive
CC[Si](OC(C)=O)(OC(C)=O)OC(C)=O | inactive | inactive | 13.5% (inactive) and 2.5% (inactive) | inactive | inactive | inactive | inactive | inactive | inactive | inactive | inactive | inactive | inactive | inactive | inactive | inactive | inactive | – | inactive | inactive
OC1CCCC1 | inactive | inactive | 8.58% (inactive) and -2.67% (inactive) | inactive | inactive | inactive | inactive | inactive | inactive | inactive | inactive | inactive | inactive | inactive | inactive | inactive | inactive | – | inactive | inactive
O=[N+]([O-])c1cccc(Cl)c1 | inactive | inactive | 7.7% (inactive) | inactive | inactive | inactive | inactive | inactive | inactive | inactive | inactive | inactive | inactive | inactive | inactive | inactive | inactive | inactive | inactive | inactive
Cn1c([N+](=O)[O-])cnc1COC(N)=O | inactive | inactive | 0.779% (inactive) and 12.4% (inactive) | inactive | inactive | inactive | inactive | inactive | inactive | inactive | inactive | inactive | inactive | inactive | inactive | inactive | inactive | – | inactive | inactive
CS(=O)(=O)Nc1ccc([N+](=O)[O-])cc1Oc1ccccc1 | inactive | inactive | -6.51% (inactive) and 1.07% (inactive) | inactive | inactive | inactive | inactive | inactive | – | inactive | inactive | inactive | inactive | inactive | inactive | inactive | inactive | – | inactive | –
C[C@@H]1O[C@@H](OC[C@H]2O[C@@H](Oc3c(-c4ccc(O)c(O)c4)oc4cc(O)cc(O)c4c3=O)[C@H](O)[C@@H](O)[C@@H]2O)[C@H](O)[C@H](O)[C@H]1O | inactive | inactive | -1.83% (inactive) and 0.783% (inactive) | inactive | inactive | inactive | inactive | inactive | inactive | inactive | inactive | inactive | inactive | inactive | inactive | inactive | inactive | – | inactive | inactive
Cc1ccc(N)c(S(=O)(=O)O)c1 | inactive | inactive | -4.11% (inactive) and 2.65% (inactive) | inactive | inactive | inactive | inactive | – | inactive | inactive | inactive | inactive | inactive | inactive | inactive | inactive | inactive | inactive | inactive | inactive
O=C(c1ccc(O)cc1)c1ccc(O)cc1O | inactive | inactive | -21.4% (inactive) | inactive | inactive | inactive | inactive | – | inactive | inactive | inactive | inactive | inactive | inactive | inactive | inactive | inactive | inactive | inactive and 54.9 µM (active) | inactive
